# Measured values as given in PubChem BioAssay AID1259420 (Broad Institute, 2018).
# Hit rate of the full screen: of about 1,000 compounds, about 250 (25%) were called active. Another 31% or so got no clear call; they are omitted. Only a sample is shown. Results with a measured potency or affinity are listed apart. Values without a mark were called inactive. The rule behind the calls is not given here.
# Assay: compound activity on host-cell Toxoplasma growth – dose response (AID 1259420);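 note: host cells were HeLa; final incubation lasted 72 hours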
# Details: Toxoplasma gondii growth in host cells, no IFN-gamma
smiles,measurement,setting,value
OC1(c2cccc(C(F)(F)F)c2)CCN(Cc2ccc3[nH]ccc3c2)CC1,max activity,at 19.5 µM unless noted,6.52% [at 0.16 µM]
O=C(Cc1cccnc1)N1CC(=O)N2[C@H](CO)[C@@H](c3ccc(C#CC4CCCCC4)cc3)[C@@H]2C1,max activity,at 0.6 µM,-7.69%
same,max activity,at 19.5 µM,16.4%
Cc1cc(C(=O)N2CCC(c3cc4c(ncn4C)c(NCC4CC4)n3)CC2)ccc1Cl,max activity,at 19.5 µM unless noted,13.8%
Cc1ccccc1S(=O)(=O)N1CCCCN2[C@H](C1)[C@@H](c1ccc(C#CCN(C)C)cc1)[C@@H]2CO,max activity,at 19.5 µM unless noted,-29.9% [at 10 µM]
Cc1ccccc1S(=O)(=O)N1CCCCN2[C@@H](CO)[C@@H](c3ccc(C#CCN(C)C)cc3)[C@@H]2C1,max activity,at 19.5 µM unless noted,48.3%
Cc1ccccc1-c1ccc([C@H]2[C@H]3CN(S(=O)(=O)Cc4ccccc4)CCCCN3[C@H]2CO)cc1,max activity,at 19.5 µM unless noted,24.5%
O=S(=O)(c1ccc(F)cc1)N1CCCCN2[C@H](C1)[C@H](c1ccc(-c3cncnc3)cc1)[C@@H]2CO,max activity,at 19.5 µM unless noted,22.3%
COc1cccc(-c2ccc([C@H]3[C@H](CO)N4C(=O)CN(C(=O)c5cccnc5)C[C@@H]34)cc2)c1,max activity,at 19.5 µM unless noted,-9.74% [at 1.2 µM]
O=C(C1CCOCC1)N1CC(=O)N2[C@@H](CO)[C@H](c3ccc(/C=C/c4ccccc4)cc3)[C@@H]2C1,max activity,at 19.5 µM unless noted,7.51% [at 5 µM]
CC(=O)N1CCC(N(C)Cc2cc(C(C)(C)C)n[nH]2)CC1,max activity,at 19.5 µM unless noted,-9.85%
COCC(=O)N1CCC2(CC1)CC1(CCN(CC(C)C)CC1)C(=O)N2C,max activity,at 19.5 µM unless noted,-12.4% [at 10 µM]
COc1cccc(S(=O)(=O)N2CC[C@@H]3[C@H]2c2cc(C#Cc4cccnc4)ccc2N[C@@H]3CO)c1,max activity,at 19.5 µM unless noted,17.4%
O=S(=O)(c1ccccc1F)N1CC[C@@H]2[C@H](CO)Nc3ccc(C4=CCCCC4)cc3[C@@H]21,max activity,at 19.5 µM unless noted,-15.7% [at 5 µM]
CNC(=O)NCC1CCC2(CCN(Cc3ccccc3)CC2)CO1 (stereo not drawn),max activity,at 19.5 µM unless noted,-9.71% [at 2.6 µM]
OC[C@H]1[C@H](c2ccc(-c3cccc(F)c3)cc2)[C@H]2CN(Cc3cncnc3)CCCCN21,max activity,at 19.5 µM unless noted,16.3%
N#Cc1c(N2C[C@@H]3NCCO[C@H]3C2)c(F)cc2c(=O)c(C(=O)O)cn(C3CC3)c12,max activity,at 19.5 µM unless noted,9.32% [at 1.2 µM]
Cc1ccc(N2CCC[C@]3(C(=O)O)CN(CCN(C)C)C[C@H]3C2)nn1,max activity,at 19.5 µM unless noted,-23.7% [at 5 µM]
COc1cccc(-c2nn(CC3CC3)c3c2[C@@H]2CN(Cc4ccccc4)C[C@@H]2C3)c1,max activity,at 19.5 µM unless noted,19.1%
Cc1ccc(Cl)cc1N(CC(=O)Nc1c(F)cccc1F)S(C)(=O)=O,max activity,at 19.5 µM unless noted,8.21% [at 1.2 µM]
CC(=O)NCC(=O)N1CCC2(CC1)CC(c1ccccc1)C(=O)N2 (stereo not drawn),max activity,at 19.5 µM unless noted,-12.4% [at 10 µM]
CN1CCN(C(=O)Cc2ccsc2)Cc2cccnc21,max activity,at 19.5 µM unless noted,-16.3% [at 2.6 µM]
CN(C)CCO[C@@H]1CN(C(=O)Cc2ccsc2)[C@H]2CCCO[C@@H]12,max activity,at 19.5 µM unless noted,-11.4% [at 10 µM]
Cc1ccsc1C(=O)N1CCc2nc(-c3cnn(C)c3)nc(NC(C)C)c2C1,max activity,at 19.5 µM unless noted,-6.87%
Cc1ccccc1-c1ccc([C@@H]2[C@H]3CN(C(=O)c4ccncc4)CC(=O)N3[C@H]2CO)cc1,max activity,at 19.5 µM unless noted,7.3% [at 5 µM]
CN1[C@@H]2Cn3c(ccc(/C=C/c4ccccc4)c3=O)[C@H]1[C@@H](C(=O)NC1Cc3ccccc3C1)[C@@H]2CO,max activity,at 19.5 µM unless noted,-16.6% [at 2.6 µM]
Cc1cnn(C(C)C(=O)N2CCc3[nH]nc(-c4ccc(F)c(F)c4)c3C2)c1 (stereo not drawn),max activity,at 19.5 µM unless noted,14% [at 0.16 µM]
Nc1ccc(S(=O)(=O)NC(=O)c2ccccc2)cc1,max activity,at 19.5 µM unless noted,6.39% [at 0.3 µM]
CO[C@H]1CCN(c2ccc(C)nn2)[C@H]1Cc1cnn(C)c1,max activity,at 19.5 µM unless noted,46.8%
C[C@]12CCC3=C4CCC(=O)C=C4CC[C@H]3[C@@H]1CC[C@@]2(O)CC#N,max activity,at 19.5 µM unless noted,-3.24% [at 0.3 µM]
Cc1nnc(N2C[C@@H](Oc3ncccc3F)[C@@H]3OCCC[C@@H]32)s1,max activity,at 19.5 µM unless noted,-11.4% [at 0.16 µM]
C=CCO[C@@H]1CCN(c2cc(OC)ncn2)[C@H]1Cc1cnn(C)c1,max activity,at 19.5 µM unless noted,-8.84% [at 5 µM]
Cc1ccc(-c2cc(C(F)(F)F)nn2-c2ccc(S(N)(=O)=O)cc2)cc1,max activity,at 19.5 µM unless noted,-6.96% [at 0.08 µM]
